In PubChem BioAssay AID2283174 (EPA ToxCast):
Active and inactive are the calls of the source. Rule for the calls: active = hit-call score of the fitted dose curve at least 0.9, where 1 is the maximum; inactive = score below 0.9.

target: human Mitogen-Activated Protein Kinase 11 (MAPK 11), MAPK11 (gene 5600) (UniProt Q15759); test: NVS_ENZ_hMAPK11: NovaScreen (NVS) Enzymatic Assay for human Mitogen-Activated Protein Kinase 11 (MAPK 11)
Method: NVS_ENZ_hMAPK11 is a biochemical, single-readout assay that uses extracted gene-proteins in a cell-free assay. Measurements were taken 0 hour after chemical dosing in a 384-well plate.NVS_ENZ_hMAPK11 is one of one assay component(s) measured or calculated from the NVS_ENZ_hMAPK11 assay. It is designed to make measurements of enzyme activity, a form of enzyme reporter, as detected with fluorescence intensity signals by Fluorescence and electrophoretic mobility shift technology.Data from the assay component NVS_ENZ_hMAPK11 was analyzed into 1 assay endpoint. This assay endpoint, NVS_ENZ_hMAPK11, was analyzed in the positive analysis fitting direction relative to DMSO as the negative control and baseline of activity. Using a type of enzyme reporter, loss-of-signal activity can be used to understand changes in the enzymatic activity as they relate to the gene MAPK11. Furthermore, this assay endpoint can be referred to as a primary readout, because this assay has produced multiple assay endpoints where this one serves a enzymatic activity function. To generalize the intended target to other relatable targets, this assay endpoint is annotated to the kinase intended target family, where the subfamily is serine/threonine kinase.
Binding assays used specific radioligands (tritiated, iodinated) with non-radioactive competitive displacement ligands in agonist or antagonist protocols (as indicated) and various reference compounds and inhibitors to titrate specific binding to receptors and transporters. Most enzyme assays (CYPs, kinases, phosphatases, proteases, HDACs) used recombinant protein and specific substrates (fluorescence mostly, some colorimetric and radioactive) and inhibitors, followed by a biochemical separation of substrate and product. All assays for the biochemical HTS were initially run in duplicate at a single concentration (10 uM for CYP450 assays and 25 uM for all others). Assay-chemical combinations meeting a pre-defined threshold (e.g., 30% inhibition and other criteria defined below) were then run in singleton concentration-response format with maximum concentration of 20 uM for CYPs and 50 uM for all others. Each assay was run with positive and negative controls, and concurrent controls on every plate. The follow-up (secondary) screen tested active chemical-pairs in concentration series, as well as a few additional assays not tested in the primary screen, some selected negative inactives, and several cases re-run in the concentration series for confirmatory purposes.

Sequence of human Mitogen-Activated Protein Kinase 11 (MAPK 11), MAPK11 (gene 5600) (Q15759 whole entry, looked up): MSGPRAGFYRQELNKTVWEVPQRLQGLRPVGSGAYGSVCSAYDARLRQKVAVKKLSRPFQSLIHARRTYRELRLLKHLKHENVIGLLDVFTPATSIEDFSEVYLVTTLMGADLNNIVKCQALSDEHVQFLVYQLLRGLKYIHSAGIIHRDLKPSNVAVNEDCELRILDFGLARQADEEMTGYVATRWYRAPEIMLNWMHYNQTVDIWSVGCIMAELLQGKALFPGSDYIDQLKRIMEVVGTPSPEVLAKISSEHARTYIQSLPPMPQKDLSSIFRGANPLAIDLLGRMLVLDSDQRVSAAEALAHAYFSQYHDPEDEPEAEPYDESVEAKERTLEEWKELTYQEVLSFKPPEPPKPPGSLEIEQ

| Structure (SMILES) | outcome | AC50 |
| --- | --- | --- |
| COCCO | inactive |  |
| C#CCOC(=O)[C@@H](C)Oc1ccc(Oc2ncc(Cl)cc2F)cc1 | inactive |  |
| S=C(S)NCCNC(=S)S.[Mn+2].[S-]C([S-])=NCCN=C([S-])[S-].[Zn+2] |  | 16.6 µM (active) |
| S=C([S-])NCCNC(=S)[S-].[Mn+2] |  | 24.4 µM (active) |
| CC(C)(c1ccc(O)cc1)c1ccc(O)cc1 | inactive |  |
| CCCCC(CC)COC(=O)c1ccccc1C(=O)O (stereo unspecified) | inactive |  |
